From PubChem BioAssay (NCATS) come the findings set out here.

Assay [1] deals with Methanococcus maripaludis chaperonin (MmCpn) (UniProt Q6LX38). Nature of the assay: High-Throughput Screening for Modulators of Cytosolic Chaperonin Activity: MmCpn Primary Screen (AID 488978).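 Also: 50 nM MmCpn enzyme hydrolysing 30 µM ATP at 37 °C; 0% is about no effect.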 The method, boiled down:
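Measures ATPase turnover of the M. maripaludis chaperonin (50 nM final) against 30 uM ATP over 10 min at 37C, with compound added 5 min beforehand at room temperature. ADP is quantified by HTRF immunodetection.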

Assay [2] has as its target Transient receptor potential cation channel subfamily V member 1 (Homo sapiens) (UniProt Q8NER1). In words: HTS Assay for Compounds that Act as Enhancers of the Vanilloid Receptor 1 (AID 488979). Also: 0% is about no effect. The method, boiled down:
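TRPV1-expressing cells loaded with Fluo-8 calcium dye; compounds added and calcium influx read kinetically for 3 min (agonist phase), then capsaicin at EC20 added and read 2 min more for enhancement. Fluorescence ex 480/em 520 nm.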

Assay [3] has as its target Thyrotropin receptor (Homo sapiens) (UniProt P16473). In words: qHTS Assay for Antagonists of the Thyroid Stimulating Hormone Receptor (AID 488980). Also: series mostly up to about 58 µM; 0% is about no effect. The essentials: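 Cells expressing human TSHR (HEK293) are dispensed in HBSS/HEPES containing 70 uM RO 20-1724, compound is added, then TSH at EC80 (4 nM final). Antibody in lysis buffer follows, 30 minutes at room temperature before HTRF detection.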

For assay [4], the target named is D(1A) dopamine receptor (Homo sapiens) (UniProt P21728). Nature of the assay: HTS Assay for Allosteric Agonists of the Human D1 Dopamine Receptor: Primary Screen for Agonists (AID 488981). Also: 0% is about no effect. The method, boiled down:
(§1)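 Tetracycline-induced HEK293 T-REx cells force-coupled to calcium signalling were incubated overnight at 30 C and dye-loaded at room temperature. Calcium flux over 180 s after compound addition flagged agonists; a further 180 s read after EC20 dopamine flagged potentiators.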

For assay [5] the target is unchanged. Nature of the assay: HTS Assay for Allosteric Agonists of the Human D1 Dopamine Receptor: Primary Screen for Potentiators (AID 488982). Also: 0% is about no effect. The essentials:
as §1

Assay [6] has the same target. In words: HTS Assay for Allosteric Agonists of the Human D1 Dopamine Receptor: Primary Screen for Antagonists (AID 488983).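 Also: calcium flux response to an EC80 dopamine challenge measured with no-wash dye; % is scaled to controls: 0 for no effect and ±100 for the full control effect; nearly all actives have a fitted effect of over 65% in size.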 The essentials: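 Calcium-flux read-out in inducible HEK293 T-REx cells expressing D1, dye-loaded 30–90 min at room temperature. Kinetic reads: 180 s after compound (agonist phase), then 180 s after an EC80 dopamine challenge.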
Assay [7] in a line: Validation screen for small molecules that induce genotoxicity in human embryonic kidney (HEK293T) cells expressing luciferase-tagged ELG1 (AID 493106). Also: 0% is about no effect. The essentials:
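ELG1-luciferase reporter readout (ONE-Glo, 30 min, room temperature) after 16 hr compound treatment at 37 °C of HEK293T cells at 2,000 per well. Rising luminescence flags genotoxic stress.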

The target of assay [8] is Thyrotropin-releasing hormone receptor (Homo sapiens) (UniProt P34981). Nature of the assay: qHTS for Small Molecule Agonists and Allosteric Enhancers of Human TRH Receptor: Validation Screen for Agonists (AID 493127;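 active = calcium activation more than 3 SD above the typical response in the agonist read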;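 also: intracellular calcium rise by fluo-8 fluorescence before TRH EC20 addition; 0% is about no effect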). The conditions noted are these: TRH receptor agonist cell assay; at 2 µM; stronger effect = higher value. The method, boiled down:
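Compound-evoked intracellular calcium release in fluo-8-loaded TRHR cells, read kinetically on FDSS (Ex 480/Em 530, 1 s/cycle) after 23 nL pintool transfer. Agonist phase preceded 10 nM TRH EC20 addition.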

Assay [9] can be described thus: qHTS for Inhibitors of Cell Surface uPA Generation: Validation Assay (AID 493164).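 Also: RAW 264.7 macrophage cells exposed to compound for 18 h; 0% is about no effect.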 The method, boiled down: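 ATP-Lite luminescence read-out: ATP remains high when uPA activity-dependent LF translocation into the cytoplasm is blocked. RAW 264.7 cells, 18 h compound exposure at 37 C; 7-point titration, 2.45 nM to 38.3 uM final.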
Assay [10] deals with Galactokinase (Homo sapiens) (UniProt P51570). In words: qHTS Validation Assay for Inhibitors of Human Galactokinase (GALK) (AID 493189). Also: 0% is about no effect. The essentials:
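Compounds were pin-transferred into ATP buffer, then GALK-galactose mix was added (final 5 nM enzyme, 100 uM galactose, 35 uM ATP). After 1 h at room temperature, remaining ATP was measured luminescently.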

Assay [11] in a line: Validation screen for small molecules that induce DNA re-replication in SW480 colon adenocarcinoma cells (AID 504364). Also: 0% is about no effect. The essentials: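 Image-based DNA content read-out: Hoechst stain 40 min, total nuclear fluorescence intensity (ex 405 nm, em 500-530 nm) after 48 h compound exposure of 250 SW480 cells/well at 37 C, 5% CO2, versus DMSO vehicle.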
Assay [12] concerns the target Peptidyl-prolyl cis-trans isomerase NIMA-interacting 1 (Homo sapiens) (UniProt Q13526). In words: qHTS Validation Assay to Find Inhibitors of Pin1 (AID 504536; active = well fitted inhibition curve with a large enough effect in the polarisation, with a control signal flat, not every such curve was filed as active; the % refers to the polarisation;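 also: 0% = full Pin1 enzyme wells and -100% = no-enzyme wells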). The essentials: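 Fluorescence polarization competition: compounds (titration) displace HiFluor-488-labeled Pin1-1b peptide from Pin1 (0.3 uM final) in pH 7.5 HEPES buffer with DTT, 10 min at room temperature; %Activity normalized to no-enzyme wells, curves fitted.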

Assay [13] concerns the target Phosphoglycerate kinase, glycosomal (Trypanosoma brucei brucei) (UniProt P07378). Nature of the assay: qHTS Validation Assay to Find Inhibitors of Phosphoglycerate Kinase (AID 504547).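 Also: control wells lack PGK and mark full inhibition.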 The essentials:
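In TEA buffer (100mM, pH 7.6) containing 5mM MgCl2 and 0.01% Tween-20, the GAPDH-coupled PGK reaction proceeded for 60 minutes at room temperature before a single luminescence reading using Kinase-Glo Plus.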

The target of assay [14] is phosphoglycerate mutase (Leishmania major) (UniProt Q4Q090). In words: qHTS Validation Assay to Find Inhibitors of Phosphoglycerate Mutase (AID 504548). Also: series mostly up to about 58 µM; % is scaled to controls: 0 for no effect and ±100 for the full control effect. The conditions noted are these: Potency: inhibition qHTS. The essentials: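 Lm PGAM 1.25nM final; 100 mM TEA pH 7.6, 5 mM MgCl2, 0.01% Tween-20; 45 min RT; Kinase-GloPlus, 10 min; end-point luminescence. Enzyme-free wells as negative controls.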
phosphoglycerate mutase (Leishmania major), sequence (Q4Q090 1-553): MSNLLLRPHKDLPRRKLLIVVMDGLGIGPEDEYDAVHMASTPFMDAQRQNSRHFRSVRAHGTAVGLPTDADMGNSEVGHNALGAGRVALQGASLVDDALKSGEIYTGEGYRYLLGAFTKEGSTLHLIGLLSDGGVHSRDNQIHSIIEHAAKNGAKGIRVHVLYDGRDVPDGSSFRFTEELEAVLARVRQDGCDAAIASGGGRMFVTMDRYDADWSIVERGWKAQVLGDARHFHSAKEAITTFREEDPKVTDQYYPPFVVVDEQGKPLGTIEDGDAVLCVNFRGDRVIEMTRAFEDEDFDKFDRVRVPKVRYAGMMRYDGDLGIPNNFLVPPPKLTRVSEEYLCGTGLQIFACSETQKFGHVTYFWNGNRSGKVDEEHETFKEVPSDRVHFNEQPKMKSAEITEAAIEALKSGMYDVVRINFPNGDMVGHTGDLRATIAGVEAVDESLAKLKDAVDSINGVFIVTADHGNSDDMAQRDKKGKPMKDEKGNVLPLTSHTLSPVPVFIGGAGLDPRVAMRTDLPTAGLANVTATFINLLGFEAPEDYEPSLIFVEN

Assay [15] can be described thus: qHTS for Inhibitors of ATXN expression: Validation of Cytotoxic Assay (AID 588349). Also: potency is read from the fitted curve at half-maximal effect. The method, boiled down:
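Cytotoxicity counter-screen: ATP-based luminescent viability (CellTiter Glo) after 72 hr exposure of HEK293 cells to a compound titration at 37 degrees C.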

Assay [16] in a line: Nrf2 qHTS screen for inhibitors: Validation (AID 493153; active = well fitted inhibition curve with a large enough effect in the main read-out, with a control signal flat, not every such curve was filed as active). The note with it: Potency: luciferase luminescence; viability change: measured here: cytotoxicity max response. The essentials: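 Concentration-response on A549 ARE_Fluc reporter cells exposed 18-24 h at 37 C, 5% CO2. Cytotoxicity read first by CellTiter-Fluor fluorescence (Ex 405/Em 525), then Nrf2 inhibition by BugLite luminescence after 15 min.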

The target in assay [17] is Ubiquitin carboxyl-terminal hydrolase 1 (Homo sapiens) (UniProt O94782). Nature of the assay: Inhibitors of USP1/UAF1: Pilot qHTS (AID 504865).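 Also: rhodamine fluorescence freed from ubiquitin-rhodamine substrate followed over time; top concentration of the series differs between compounds; % is scaled to controls: 0 for no effect and ±100 for the full control effect; nearly all actives have a fitted effect of over 35% in size.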 The method, boiled down:
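Kinetic fluorescence assay: 1nM USP1/UAF1, 15 min compound preincubation, then 150nM Ub-Rho; 480/540 nm.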

Assay [18] concerns the target ATPase family AAA domain-containing protein 5 (Homo sapiens) (UniProt Q96QE3). Nature of the assay: Validation screen for small molecules that inhibit ELG1-dependent DNA repair in human embryonic kidney (HEK293T) cells expressing luciferase-tagged ELG1 (AID 493107).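 Also: series mostly up to about 46 µM; % is scaled to controls: 0 for no effect and ±100 for the full control effect; inhibitors lower the ELG1-luciferase luminescence signal; nearly all actives have a fitted effect of over 70% in size.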 The essentials: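 Luciferase read-out, ONE-Glo, 30 min at room temperature, follows 16 h co-exposure at 37 C of compound and the DNA-damaging agent 5-fluorouridine. Cells: HEK293T with ELG1-luciferase fusion, 2,000 per well, DMSO as vehicle.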

Records with an inconclusive call do not appear. Activity calls are given as the source filed them. Unless noted, calls follow the shape of the dose curve; as a rule, active = well fitted curve in the direction sought with a large enough effect; inconclusive = small, poorly fitted or top-dose-only effect, or another doubt; inactive = no such curve, though single readings can be large; an effect the other way counts as inactive or inconclusive.

Galactokinase (Homo sapiens), sequence (P51570 whole entry, looked up): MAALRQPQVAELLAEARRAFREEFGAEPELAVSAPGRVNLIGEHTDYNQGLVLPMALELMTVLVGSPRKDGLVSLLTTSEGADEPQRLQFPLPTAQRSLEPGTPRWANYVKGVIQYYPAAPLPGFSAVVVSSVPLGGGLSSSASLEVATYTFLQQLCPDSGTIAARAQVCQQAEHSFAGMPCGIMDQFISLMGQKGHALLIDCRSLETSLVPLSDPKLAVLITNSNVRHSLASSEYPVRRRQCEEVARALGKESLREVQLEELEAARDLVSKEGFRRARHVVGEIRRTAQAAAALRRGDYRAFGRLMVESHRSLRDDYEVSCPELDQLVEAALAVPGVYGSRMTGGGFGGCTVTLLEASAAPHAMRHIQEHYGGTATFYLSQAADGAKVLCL
Thyrotropin-releasing hormone receptor (Homo sapiens), sequence (P34981 whole entry, looked up): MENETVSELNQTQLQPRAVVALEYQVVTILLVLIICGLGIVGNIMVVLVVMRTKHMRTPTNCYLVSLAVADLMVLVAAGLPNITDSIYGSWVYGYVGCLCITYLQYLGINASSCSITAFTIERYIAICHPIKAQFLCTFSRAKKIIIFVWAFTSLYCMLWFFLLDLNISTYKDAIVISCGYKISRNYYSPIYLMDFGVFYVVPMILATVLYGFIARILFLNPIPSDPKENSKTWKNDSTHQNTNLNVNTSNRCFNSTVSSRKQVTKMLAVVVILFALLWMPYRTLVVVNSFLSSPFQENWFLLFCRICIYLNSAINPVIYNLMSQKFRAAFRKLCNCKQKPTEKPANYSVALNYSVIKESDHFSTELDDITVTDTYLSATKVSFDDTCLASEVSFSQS
Ubiquitin carboxyl-terminal hydrolase 1 (Homo sapiens), sequence (O94782 whole entry, looked up): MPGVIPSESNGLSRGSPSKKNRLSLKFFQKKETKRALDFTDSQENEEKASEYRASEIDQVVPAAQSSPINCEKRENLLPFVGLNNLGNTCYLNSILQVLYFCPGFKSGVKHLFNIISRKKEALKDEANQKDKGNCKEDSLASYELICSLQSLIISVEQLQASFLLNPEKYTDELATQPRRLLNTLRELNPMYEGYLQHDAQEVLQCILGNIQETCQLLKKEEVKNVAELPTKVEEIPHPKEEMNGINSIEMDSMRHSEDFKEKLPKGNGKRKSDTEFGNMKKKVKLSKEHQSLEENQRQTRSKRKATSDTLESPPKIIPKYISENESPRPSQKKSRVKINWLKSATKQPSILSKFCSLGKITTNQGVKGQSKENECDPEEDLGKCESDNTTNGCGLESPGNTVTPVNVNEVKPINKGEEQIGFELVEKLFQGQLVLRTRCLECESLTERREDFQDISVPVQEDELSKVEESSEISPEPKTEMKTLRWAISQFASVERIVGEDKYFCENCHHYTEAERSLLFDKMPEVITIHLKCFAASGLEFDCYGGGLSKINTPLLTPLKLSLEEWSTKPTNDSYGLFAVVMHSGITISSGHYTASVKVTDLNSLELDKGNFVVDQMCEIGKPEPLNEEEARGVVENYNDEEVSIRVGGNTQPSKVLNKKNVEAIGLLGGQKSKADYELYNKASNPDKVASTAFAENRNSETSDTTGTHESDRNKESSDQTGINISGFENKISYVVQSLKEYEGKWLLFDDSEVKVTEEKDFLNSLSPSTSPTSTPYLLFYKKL
Thyrotropin receptor (Homo sapiens), sequence (P16473 whole entry, looked up): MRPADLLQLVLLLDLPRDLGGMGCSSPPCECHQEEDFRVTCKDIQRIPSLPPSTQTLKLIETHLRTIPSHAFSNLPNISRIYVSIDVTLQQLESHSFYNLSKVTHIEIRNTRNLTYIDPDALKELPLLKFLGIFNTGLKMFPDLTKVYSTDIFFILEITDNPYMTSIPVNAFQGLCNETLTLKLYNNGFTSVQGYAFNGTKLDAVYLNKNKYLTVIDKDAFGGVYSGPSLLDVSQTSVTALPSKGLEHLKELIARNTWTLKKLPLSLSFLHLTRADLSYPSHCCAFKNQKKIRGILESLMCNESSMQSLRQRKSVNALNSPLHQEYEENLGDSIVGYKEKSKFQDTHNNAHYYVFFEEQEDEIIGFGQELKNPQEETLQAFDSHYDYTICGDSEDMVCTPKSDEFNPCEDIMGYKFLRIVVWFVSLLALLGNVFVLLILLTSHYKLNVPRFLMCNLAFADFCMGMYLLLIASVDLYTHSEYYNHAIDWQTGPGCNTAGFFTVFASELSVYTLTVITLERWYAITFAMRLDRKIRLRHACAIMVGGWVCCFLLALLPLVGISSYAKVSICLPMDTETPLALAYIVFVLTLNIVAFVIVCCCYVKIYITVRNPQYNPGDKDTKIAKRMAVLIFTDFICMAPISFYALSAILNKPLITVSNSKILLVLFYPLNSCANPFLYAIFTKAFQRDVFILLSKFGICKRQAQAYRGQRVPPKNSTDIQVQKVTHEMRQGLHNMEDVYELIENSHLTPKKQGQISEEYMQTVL
D(1A) dopamine receptor (Homo sapiens), sequence (P21728 whole entry, looked up): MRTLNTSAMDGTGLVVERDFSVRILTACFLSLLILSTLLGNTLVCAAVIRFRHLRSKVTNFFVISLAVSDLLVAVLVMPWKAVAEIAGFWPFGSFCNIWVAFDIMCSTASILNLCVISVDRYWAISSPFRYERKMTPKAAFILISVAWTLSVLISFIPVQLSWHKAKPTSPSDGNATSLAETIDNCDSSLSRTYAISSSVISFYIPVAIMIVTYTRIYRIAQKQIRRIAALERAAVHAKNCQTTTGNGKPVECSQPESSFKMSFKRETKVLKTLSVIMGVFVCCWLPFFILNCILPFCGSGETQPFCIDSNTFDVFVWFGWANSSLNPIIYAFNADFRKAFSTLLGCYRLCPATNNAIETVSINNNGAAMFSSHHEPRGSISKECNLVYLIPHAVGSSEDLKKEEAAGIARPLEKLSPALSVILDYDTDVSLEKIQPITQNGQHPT
Transient receptor potential cation channel subfamily V member 1 (Homo sapiens), sequence (Q8NER1 whole entry, looked up): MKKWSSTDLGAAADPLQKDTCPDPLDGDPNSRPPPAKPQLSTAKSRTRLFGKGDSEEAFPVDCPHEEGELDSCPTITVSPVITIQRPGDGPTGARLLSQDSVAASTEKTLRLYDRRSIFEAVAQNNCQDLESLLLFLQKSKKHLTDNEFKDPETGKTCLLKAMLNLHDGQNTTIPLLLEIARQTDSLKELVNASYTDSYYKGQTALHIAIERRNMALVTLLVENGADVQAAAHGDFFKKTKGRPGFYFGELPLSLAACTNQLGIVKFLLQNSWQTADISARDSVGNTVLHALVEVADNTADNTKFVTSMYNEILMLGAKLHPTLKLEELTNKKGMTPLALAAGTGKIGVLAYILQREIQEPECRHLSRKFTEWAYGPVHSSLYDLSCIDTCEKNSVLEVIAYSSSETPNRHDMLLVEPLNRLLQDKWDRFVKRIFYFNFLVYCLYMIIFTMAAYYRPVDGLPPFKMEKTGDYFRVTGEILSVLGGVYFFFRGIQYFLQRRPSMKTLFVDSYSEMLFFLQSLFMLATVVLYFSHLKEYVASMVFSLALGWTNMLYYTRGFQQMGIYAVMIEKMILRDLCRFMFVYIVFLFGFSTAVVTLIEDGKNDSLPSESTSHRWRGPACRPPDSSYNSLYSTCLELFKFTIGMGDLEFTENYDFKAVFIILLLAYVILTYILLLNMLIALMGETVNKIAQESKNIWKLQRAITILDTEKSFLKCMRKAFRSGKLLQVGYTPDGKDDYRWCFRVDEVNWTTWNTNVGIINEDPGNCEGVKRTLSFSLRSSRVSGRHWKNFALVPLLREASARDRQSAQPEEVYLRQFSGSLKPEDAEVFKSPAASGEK
Methanococcus maripaludis chaperonin (MmCpn), sequence (Q6LX38 1-543): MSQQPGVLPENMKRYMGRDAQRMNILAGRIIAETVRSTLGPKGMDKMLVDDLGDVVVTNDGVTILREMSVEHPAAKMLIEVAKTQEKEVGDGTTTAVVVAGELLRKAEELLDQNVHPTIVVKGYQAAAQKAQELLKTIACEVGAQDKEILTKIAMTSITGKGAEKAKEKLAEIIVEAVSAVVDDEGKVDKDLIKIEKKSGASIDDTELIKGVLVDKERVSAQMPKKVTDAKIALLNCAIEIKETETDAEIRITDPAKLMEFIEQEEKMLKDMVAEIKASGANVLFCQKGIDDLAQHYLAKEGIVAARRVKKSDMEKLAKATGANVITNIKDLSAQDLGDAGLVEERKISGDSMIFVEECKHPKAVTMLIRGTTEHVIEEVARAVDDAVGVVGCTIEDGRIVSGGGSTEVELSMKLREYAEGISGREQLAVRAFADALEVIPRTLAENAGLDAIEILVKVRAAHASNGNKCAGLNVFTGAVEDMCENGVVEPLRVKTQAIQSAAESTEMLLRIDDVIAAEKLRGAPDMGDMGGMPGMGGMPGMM
Peptidyl-prolyl cis-trans isomerase NIMA-interacting 1 (Homo sapiens), sequence (Q13526 whole entry, looked up): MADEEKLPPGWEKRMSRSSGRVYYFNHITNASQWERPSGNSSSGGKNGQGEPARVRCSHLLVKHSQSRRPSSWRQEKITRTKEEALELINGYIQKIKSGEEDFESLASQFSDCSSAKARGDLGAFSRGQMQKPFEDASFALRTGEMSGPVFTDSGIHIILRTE

Turning to `O=C1O/C(=C/Br)CCC1c1cccc2ccccc12` (stereo not given), the outcome in assay [1], in [2], in [3] and in assay [9] was inactive. Also, the Potency result in [4], in assay [5], in assay [6], in assay [7], in assay [10] and in [11] was “inactive” throughout. Besides, the Potency entry in [12], in assay [13] and in assay [14] was “inactive” in each case. Further, the activation in assay [8] was -3.56% (inactive). Also, the Potency in [15] was 31.6 µM (active).

Regarding `O=C(O)c1cc(=O)c2ccccc2[nH]1`, the result in assay [1], in assay [2], in [3] and in assay [9] was inactive. In addition, the Potency result in [4], in assay [5], in [6], in assay [7], in [16] and in assay [10] was “inactive” in each case. Also, the Potency entry in assay [11], in [12], in [13], in [14], in assay [17] and in assay [15] was “inactive” throughout. Moreover, the activation in assay [8] is 0.125% (inactive). Besides, the viability change in [16] was -7.12%.

For `O=C(O)c1cc([N+](=O)[O-])ccc1NCCCc1ccccc1`, the result in [1], in [2], in [3] and in assay [9] was inactive. Moreover, the Potency result in assay [4], in [5], in [6], in [7], in [10] and in assay [11] was “inactive” each time. The Potency result in assay [12], in [13] and in assay [14] was “inactive” throughout. For the same molecule, in [8], the activation was 0% (inactive).

With `N=C(N)SCCc1ccc(CCSC(=N)N)cc1`, the call in assay [1], in assay [2] and in [3] was inactive. For the same molecule, the Potency result in [4], in assay [5], in [6], in [7], in [16] and in assay [10] was “inactive” each time. Besides, the Potency result in assay [11], in [12], in assay [13], in [17] and in assay [15] was “inactive” throughout. Further, the activation in assay [8] was 1.12% (inactive). In [16], the viability change was -6.92%.

Take `COc1cc(C(O)CO)ccc1OS(=O)(=O)O` (stereo not given): the outcome in assay [1], in [2], in assay [3] and in assay [9] was inactive. The Potency result in assay [4], in [5], in assay [6], in assay [7], in [16] and in assay [10] was “inactive” in each case. For the same molecule, the Potency entry in [11], in [12], in assay [13], in [14], in assay [17] and in [15] was “inactive” in each case. Further, in assay [8], the activation is -2.69% (inactive). In [16], the viability change is -9.03%.

For `O=C(O)[C@@H]1C[C@H](C(=O)O)N1`, the result in [1], in assay [2], in [3] and in assay [9] was inactive. In addition, the Potency result in assay [4], in assay [5], in assay [6], in [7], in assay [16] and in [10] was “inactive” in each case. The Potency entry in assay [11], in [13], in assay [17] and in assay [15] was “inactive” each time. Also, the activation in assay [8] was -0.25% (inactive). In addition, in assay [16], the viability change came to 12.1%.

In the case of `CC(=O)N[C@H](C(=O)O)C(C)(C)SN=O`, the call in [1], in assay [2], in assay [3] and in assay [9] was inactive. Besides, the Potency entry in assay [4], in assay [5], in assay [6], in assay [7], in assay [16] and in [10] was “inactive” each time. The Potency entry in assay [11], in assay [12], in assay [13], in [17] and in [15] was “inactive” throughout. For the same molecule, the activation in assay [8] is 0.812% (inactive). Moreover, the viability change in [16] is -5%.

As to `CCCCN1CCC(n2c(=O)[nH]c3ccccc32)CC1`, the call in assay [1], in assay [2], in [3] and in [9] was inactive. The Potency result in assay [4], in assay [5], in [6], in assay [7], in [18] and in assay [10] was “inactive” each time. The Potency result in [11], in assay [13], in [14], in assay [17] and in [15] was “inactive” in each case. Moreover, in [8], the activation is 1% (inactive).
